Results from PMC7862700, “An all-to-all approach to the identification of sequence-specific readers for epigenetic DNA modifications on cytosine”.

Legend:
Test in all cases: DAPPL (digital affinity profiling via proximity ligation, sequencing); 10 mM Tris-HCl pH 7.5, 50 mM NaCl, 1 mM DTT, 4% glycerol, room temperature, 30 min; GST-TFs on glutathione beads, 16-mer random dsDNA library, 0.1% formaldehyde crosslink after washing; high values mean tight binding
Details in all cases: protein: recombinant; tags: N-terminal GST; dsDNA, one strand shown
FLI1 = target: T1, FLI1 (Homo sapiens, UniProt Q01543 1-452)
T1 sequence: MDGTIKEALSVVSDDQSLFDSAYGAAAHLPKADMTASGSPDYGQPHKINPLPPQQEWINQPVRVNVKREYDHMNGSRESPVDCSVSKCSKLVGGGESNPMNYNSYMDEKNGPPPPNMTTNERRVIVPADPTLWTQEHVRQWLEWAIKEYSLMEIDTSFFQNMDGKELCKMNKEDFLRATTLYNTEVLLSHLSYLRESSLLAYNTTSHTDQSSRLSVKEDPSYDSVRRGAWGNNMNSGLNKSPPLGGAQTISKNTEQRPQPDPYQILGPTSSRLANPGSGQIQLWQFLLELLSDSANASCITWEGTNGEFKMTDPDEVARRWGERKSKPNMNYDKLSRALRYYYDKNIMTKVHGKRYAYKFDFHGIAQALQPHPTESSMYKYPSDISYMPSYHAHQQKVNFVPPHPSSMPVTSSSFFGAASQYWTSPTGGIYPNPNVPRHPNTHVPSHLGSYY
In short: (§1)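 The binding signal reported is, for every hexamer, its read frequency for a factor over its read frequency for the tag-only sample. Reads came from pools of yeast-expressed, GST-fused human transcription factors on glutathione beads, barcoded with DNA and mixed with that sample, which were incubated with 200 nmole of a random double-stranded 16-mer DNA library in Tris/NaCl/DTT/glycerol buffer at room temperature for 30 min. After washing, the pools were crosslinked with 0.1% formaldehyde, proximity-ligated with BsaI/T4 ligase for 1 h at 37 °C, PCR-amplified and sequenced on an Illumina NextSeq500.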

ELK1 = target: T2, ELK1 (Homo sapiens, UniProt P19419 1-428)
T2 sequence: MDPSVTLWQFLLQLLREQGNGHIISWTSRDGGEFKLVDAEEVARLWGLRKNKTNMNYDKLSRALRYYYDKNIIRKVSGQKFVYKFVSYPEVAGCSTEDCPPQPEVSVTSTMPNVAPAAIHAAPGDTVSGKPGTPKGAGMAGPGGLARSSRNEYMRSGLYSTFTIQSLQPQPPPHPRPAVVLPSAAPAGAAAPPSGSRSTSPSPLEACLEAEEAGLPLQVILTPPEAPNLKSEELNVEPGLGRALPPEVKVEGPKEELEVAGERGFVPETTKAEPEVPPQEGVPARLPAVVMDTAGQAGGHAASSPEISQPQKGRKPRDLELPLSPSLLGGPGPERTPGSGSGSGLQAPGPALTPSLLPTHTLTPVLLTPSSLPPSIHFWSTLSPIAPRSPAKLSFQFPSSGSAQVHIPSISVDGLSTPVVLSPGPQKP
In short: as §1

GABPA = target: T3, GABPA (Homo sapiens, UniProt Q06546 1-454)
T3 sequence: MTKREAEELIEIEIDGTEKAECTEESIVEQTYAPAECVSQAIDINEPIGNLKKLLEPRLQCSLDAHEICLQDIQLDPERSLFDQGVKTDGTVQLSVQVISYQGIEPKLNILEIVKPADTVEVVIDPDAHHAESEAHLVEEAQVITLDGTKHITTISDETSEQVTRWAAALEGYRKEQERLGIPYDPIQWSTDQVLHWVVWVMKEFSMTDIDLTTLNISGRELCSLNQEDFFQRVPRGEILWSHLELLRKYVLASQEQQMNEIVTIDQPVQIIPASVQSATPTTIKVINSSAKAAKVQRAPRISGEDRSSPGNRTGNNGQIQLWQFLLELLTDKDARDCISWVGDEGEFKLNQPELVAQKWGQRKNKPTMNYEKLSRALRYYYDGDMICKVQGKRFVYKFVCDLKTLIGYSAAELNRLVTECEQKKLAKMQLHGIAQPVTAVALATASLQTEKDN
In short: as §1

ERG = target: T4, ERG (Homo sapiens, UniProt P11308 1-479)
T4 sequence: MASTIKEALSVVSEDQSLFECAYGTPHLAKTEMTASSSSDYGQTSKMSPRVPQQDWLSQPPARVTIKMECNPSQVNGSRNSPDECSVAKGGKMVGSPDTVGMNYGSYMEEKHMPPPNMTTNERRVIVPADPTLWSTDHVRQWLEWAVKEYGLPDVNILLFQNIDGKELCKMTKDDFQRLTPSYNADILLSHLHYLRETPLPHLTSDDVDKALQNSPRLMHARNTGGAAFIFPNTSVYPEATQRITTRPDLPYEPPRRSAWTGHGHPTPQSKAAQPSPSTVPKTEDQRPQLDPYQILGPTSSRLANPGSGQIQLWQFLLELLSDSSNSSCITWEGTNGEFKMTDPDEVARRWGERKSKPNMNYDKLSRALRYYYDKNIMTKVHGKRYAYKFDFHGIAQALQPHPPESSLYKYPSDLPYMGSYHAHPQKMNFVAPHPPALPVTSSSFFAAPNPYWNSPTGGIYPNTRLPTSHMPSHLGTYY
In short: as §1

ELF1 = ELF1 (Homo sapiens, UniProt P32519 1-619)
In short: as §1

EHF = target: T5, EHF (Homo sapiens, UniProt Q9NZC4 1-300)
T5 sequence: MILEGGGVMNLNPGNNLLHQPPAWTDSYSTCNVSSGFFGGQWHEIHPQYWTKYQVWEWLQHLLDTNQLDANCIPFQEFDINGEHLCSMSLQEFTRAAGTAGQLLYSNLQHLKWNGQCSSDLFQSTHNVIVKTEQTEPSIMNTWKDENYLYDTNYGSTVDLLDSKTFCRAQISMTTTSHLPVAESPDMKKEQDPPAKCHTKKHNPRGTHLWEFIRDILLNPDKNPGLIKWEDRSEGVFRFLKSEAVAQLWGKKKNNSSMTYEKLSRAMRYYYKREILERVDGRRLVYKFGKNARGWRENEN
In short: as §1

SPIB = SPIB (Homo sapiens, UniProt Q01892 1-262)
In short: as §1

ELK3 = target: T6, ELK3 (Homo sapiens, UniProt P41970 1-407)
T6 sequence: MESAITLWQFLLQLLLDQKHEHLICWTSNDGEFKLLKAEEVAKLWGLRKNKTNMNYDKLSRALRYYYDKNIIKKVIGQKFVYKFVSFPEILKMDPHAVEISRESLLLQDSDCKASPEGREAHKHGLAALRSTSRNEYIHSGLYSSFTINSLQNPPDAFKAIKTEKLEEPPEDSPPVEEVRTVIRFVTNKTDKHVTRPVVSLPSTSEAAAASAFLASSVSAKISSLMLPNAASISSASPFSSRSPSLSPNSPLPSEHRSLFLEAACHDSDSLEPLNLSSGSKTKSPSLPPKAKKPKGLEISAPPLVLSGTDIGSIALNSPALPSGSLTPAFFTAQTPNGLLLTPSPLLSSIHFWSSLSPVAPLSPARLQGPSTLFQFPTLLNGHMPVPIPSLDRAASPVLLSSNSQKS
In short: as §1

FEV = target: T7, FEV (Homo sapiens, UniProt Q99581 1-238)
T7 sequence: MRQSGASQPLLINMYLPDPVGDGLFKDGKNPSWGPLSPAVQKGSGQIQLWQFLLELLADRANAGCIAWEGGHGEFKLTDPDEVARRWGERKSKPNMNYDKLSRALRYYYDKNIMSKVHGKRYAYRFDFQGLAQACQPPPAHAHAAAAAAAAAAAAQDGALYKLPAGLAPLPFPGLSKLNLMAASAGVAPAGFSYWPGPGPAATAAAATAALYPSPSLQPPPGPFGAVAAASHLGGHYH
In short: as §1

SPIB, sequence (Q01892 whole entry): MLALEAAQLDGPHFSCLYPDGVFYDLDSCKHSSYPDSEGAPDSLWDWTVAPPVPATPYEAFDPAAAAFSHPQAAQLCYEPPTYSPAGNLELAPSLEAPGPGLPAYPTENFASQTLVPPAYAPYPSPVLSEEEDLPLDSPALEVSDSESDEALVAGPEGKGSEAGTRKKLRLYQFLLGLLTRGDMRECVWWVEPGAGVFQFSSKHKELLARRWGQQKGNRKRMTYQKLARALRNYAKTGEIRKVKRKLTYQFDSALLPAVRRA
ELF1, sequence (P32519 whole entry): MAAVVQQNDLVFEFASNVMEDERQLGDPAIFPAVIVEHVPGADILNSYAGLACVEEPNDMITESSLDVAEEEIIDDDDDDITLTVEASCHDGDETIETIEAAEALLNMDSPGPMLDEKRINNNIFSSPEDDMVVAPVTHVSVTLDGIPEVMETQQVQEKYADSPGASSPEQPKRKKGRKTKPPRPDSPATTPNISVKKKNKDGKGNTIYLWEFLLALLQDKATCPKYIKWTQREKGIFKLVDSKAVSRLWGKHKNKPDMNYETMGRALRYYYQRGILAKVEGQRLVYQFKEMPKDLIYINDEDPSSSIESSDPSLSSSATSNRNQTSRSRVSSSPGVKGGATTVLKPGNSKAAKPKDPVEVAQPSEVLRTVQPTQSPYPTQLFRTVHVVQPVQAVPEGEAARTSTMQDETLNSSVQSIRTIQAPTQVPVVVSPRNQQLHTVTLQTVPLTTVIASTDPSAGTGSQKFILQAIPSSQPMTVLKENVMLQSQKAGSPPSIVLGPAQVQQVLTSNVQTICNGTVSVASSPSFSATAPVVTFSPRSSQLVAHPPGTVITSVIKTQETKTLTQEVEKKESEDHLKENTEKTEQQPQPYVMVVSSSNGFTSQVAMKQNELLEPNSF

Sequence: TCAACA
- binding signal (FLI1): 1.06 fold enrichment (6-mer frequency, TF over GST control)
- binding signal (ELK1): 1.13 fold enrichment (6-mer frequency, TF over GST control)
- binding signal (GABPA): 1.11 fold enrichment (6-mer frequency, TF over GST control)
- binding signal (ERG): 1.04 fold enrichment (6-mer frequency, TF over GST control)
- binding signal (ELF1): 1.03 fold enrichment (6-mer frequency, TF over GST control)
- binding signal (EHF): 1.05 fold enrichment (6-mer frequency, TF over GST control)
- binding signal (SPIB): 1.01 fold enrichment (6-mer frequency, TF over GST control)
- binding signal (ELK3): 1.06 fold enrichment (6-mer frequency, TF over GST control)
- binding signal (FEV): 1.05 fold enrichment (6-mer frequency, TF over GST control)
